In experiment [1] the test system is XIP peptide (Xip251-270) binding. Put plainly: small-molecule binders of XIP peptide, primary screen, biochemical, small-molecule microarray, fluorescence 635/667 nm, 0.1 µg/mL protein (AID 1182). The conditions noted are these: fluorescent protein binding, 635 nm, higher = more signal, called active from +8 up or from −8 down.
In another experiment the test system is XIP peptide (Xip251-270). The experiment is described as follows: small-molecule binders of XIP peptide, primary screen, biochemical, small-molecule microarray, fluorescence 635/667 nm, 0.5 µg/mL protein (AID 1183). The conditions noted are these: small-molecule microarray binding, fluorescence 635 nm; higher = more signal.
The nature of experiment [2]: Plasmodium falciparum growth inhibition, primary screen, strain 3D7, DAPI fluorescence, 100 nL (AID 1184).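 Also: parasites grown inside human red blood cells in medium with human serum.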 The conditions noted are these: P. falciparum 3D7 growth, 3 d, higher = more signal.
For experiment [3], the target named is Homeobox protein Hox-A13 (Mus musculus) (UniProt Q62424). The experiment is described as follows: inhibitors of HoxA13-DNA binding, primary screen, biochemical, fluorescence polarization, labeled oligonucleotide (AID 1185). To be noted: 15 min, higher = more signal, called active from +8 up or from −8 down. On the technique in general: Fluorescence polarisation rises when a labelled molecule tumbles more slowly, as on binding a larger partner.
Chain of Homeobox protein Hox-A13 (Mus musculus) (Q62424 whole entry, looked up): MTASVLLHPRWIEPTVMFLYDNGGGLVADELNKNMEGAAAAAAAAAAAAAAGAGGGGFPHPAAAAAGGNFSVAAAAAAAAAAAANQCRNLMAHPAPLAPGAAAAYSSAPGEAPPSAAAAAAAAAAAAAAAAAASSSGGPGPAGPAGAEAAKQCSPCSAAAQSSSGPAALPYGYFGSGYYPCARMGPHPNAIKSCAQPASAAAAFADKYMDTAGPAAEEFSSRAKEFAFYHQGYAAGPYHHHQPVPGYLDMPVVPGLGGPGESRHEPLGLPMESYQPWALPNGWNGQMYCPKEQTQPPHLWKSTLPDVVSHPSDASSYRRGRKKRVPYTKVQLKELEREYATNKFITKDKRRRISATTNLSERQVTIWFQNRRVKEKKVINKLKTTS

Experiment [4] can be described thus: inhibitors of hydroxyurea-induced Chk1 phosphorylation, primary screen, imaging, HeLa, phospho-Chk1 antibody, percent positive cells (AID 1186). To be noted: hydroxyurea-induced phospho-Chk1 immunofluorescence imaging, higher = more signal.
Experiment [5] in a line: inhibitors of hydroxyurea-induced Chk1 phosphorylation, primary screen, imaging, HeLa, phospho-Chk1 nuclear intensity (AID 1187). To be noted: hydroxyurea-induced phospho-Chk1 immunofluorescence imaging, higher = more signal.

Molecules are shown by their SMILES. Active and inactive are the calls of the source. Unless noted, no rule for the calls is given here.

With `CCCC[C@@H]1C[C@H]1[C@@H](NC(=O)c1ccco1)c1ccccc1`, the composite z-score in experiment [1] was -0.153 (inactive); with XIP peptide (Xip251-270), -0.041. Also, the z-score in experiment [2] was -1.46; in experiment [3] it was -2.46 (inactive); in experiment [4] it was 0.243 (inactive); in experiment [5] it was 0.428 (inactive).

Consider `COc1ccc([Si](C)(C)[C@@H]2[C@@H](CCO)O[C@]3(C(=O)N(Cc4ccccc4)c4ccc(N(C=O)c5ccccc5)cc43)[C@H]2C)cc1`, for which the composite z-score is 0.581 (inactive) in experiment [1] and 0.573 with XIP peptide (Xip251-270). The z-score was -2.79 in experiment [2], -0.204 (inactive) in experiment [3], -1.32 (inactive) in experiment [4] and -0.697 (inactive) in experiment [5].

Turning to `COc1ccc([Si](C)(C)[C@@H]2[C@@H](CCO)O[C@]3(C(=O)N(Cc4cccc(N(C=O)c5ccccc5)c4)c4ccccc43)[C@H]2C)cc1`, the composite z-score in experiment [1] is 1.31 (inactive); with XIP peptide (Xip251-270), 0.675. In addition, the z-score was -2.51 in experiment [2], -0.551 (inactive) in experiment [3], -0.79 (inactive) in experiment [4] and -0.438 (inactive) in experiment [5].

In the case of `COc1cc(CO)cc(I)c1O[C@H]1C=C(C(=O)NCCO)C[C@@H](N(CCc2cccc(F)c2)C(=O)CCC2CCCC2)[C@@H]1O`, the composite z-score in experiment [1] was 0.131 (inactive); in the experiment on XIP peptide (Xip251-270) it was 0.65. Moreover, the z-score in experiment [2] is -2.18; in experiment [3], -6.89 (inactive); in experiment [4], 0.624 (inactive); in experiment [5], 0.824 (inactive).

As for `CC1(C)C(=O)C(c2ccccc2)=C2CN3C(=O)N(CCc4ccccc4)C(=O)C3(Cc3ccccc3)C=C21` (stereo unspecified), the composite z-score in experiment [1] was 1.7 (inactive); in the experiment on XIP peptide (Xip251-270), -0.119. Also, the z-score is -1.34 in experiment [2], -0.335 (inactive) in experiment [3], -0.0628 (inactive) in experiment [4] and 0.121 (inactive) in experiment [5].

For `CN1C(=O)C2C=CC(C(O)C(C)(C)C)N(Nc3ccccc3)C2C1=O` (stereo unspecified), the composite z-score in experiment [1] was 0.127 (inactive); with XIP peptide (Xip251-270), 0.403. In addition, the z-score in experiment [2] is 0.987; in experiment [3], -0.565 (inactive); in experiment [4], -0.415 (inactive); in experiment [5], -0.815 (inactive).

On to `COC(=O)[C@@]1(Cc2ccc(OC)cc2)[C@H]2c3cc(C(=O)N(C)C)n(CCSCCO)c3C[C@H]2CN1C(=O)c1ccccc1`, for which the composite z-score in experiment [1] is 0.149 (inactive); with XIP peptide (Xip251-270) it was 0.504. In addition, the z-score in experiment [2] is -1.48; in experiment [3], -5.09 (inactive); in experiment [4], -0.02 (inactive); in experiment [5], 0.101 (inactive).

Consider `CC(C)[Si]1(C(C)C)O[C@@H](c2ccccc2)c2cc(-c3ccc(-c4ccc(Cl)c(Cl)c4)o3)nc(CCc3ccccc3)c21`, for which the composite z-score was -0.0577 (inactive) in experiment [1] and -1.03 with XIP peptide (Xip251-270). Also, the z-score in experiment [2] was 0.952; in experiment [3], -0.21 (inactive); in experiment [4], 0.0301 (inactive); in experiment [5], -0.289 (inactive).

For the compound `CCOC1=C2C(c3ccc(C)cc3)N(S(=O)(=O)c3ccc(C)cc3)CC2n2c(=O)n(-c3ccccc3)c(=O)n2C1` (stereo unspecified), the values for the composite z-score (in experiment [1]; in the experiment with XIP peptide (Xip251-270)) were 0.346 (inactive) and 0.846, respectively. The z-score in experiment [2] is -0.102; in experiment [3], -0.865 (inactive); in experiment [4], -0.562 (inactive); in experiment [5], 0.0267 (inactive).

On to `CN(C)CCCC[C@@H]1NC(=O)[C@H]2C[C@@H](C(=O)NCCCCCNC(=O)CS)[C@@H](c3ccc(O)cc3)N2C1=O`, for which the composite z-score was -0.276 (inactive) in experiment [1] and 0.903 in the experiment on XIP peptide (Xip251-270). Further, the z-score in experiment [2] was -0.282; in experiment [3], -2.09 (inactive); in experiment [4], 0.358 (inactive); in experiment [5], 0.155 (inactive).

With `O=C(NCC(O)CO)[C@@]1(Cc2ccccc2)N=C(c2ccc(OCCCO)cc2)O[C@H]1c1ccccc1` (stereo partly specified), the composite z-score was 0.502 (inactive) in experiment [1] and 0.801 in the experiment on XIP peptide (Xip251-270). Further, the z-score in experiment [2] is -1.22; in experiment [3] it was -4 (inactive); in experiment [4], -0.607 (inactive); in experiment [5], -0.29 (inactive).

With `Cc1ccc(N2C(=O)c3ccccc3[C@@H](C(=O)NC(C)C)[C@@H]2c2ccc(CO)cc2)nc1`, the composite z-score in experiment [1] was 0.262 (inactive); with XIP peptide (Xip251-270), 0.82. Besides, the z-score in experiment [2] is 0.679; in experiment [3], -1.68 (inactive); in experiment [4] it was 0.364 (inactive); in experiment [5], 0.43 (inactive).

`CN1C(=O)C2C=CC(C(O)C3=C[C@H]4C[C@@H](C3)C4(C)C)N(Nc3ccc([N+](=O)[O-])cc3[N+](=O)[O-])C2C1=O` (stereo partly specified): the figures for the composite z-score (in experiment [1]; with XIP peptide (Xip251-270)) were 0.334 (inactive) and 0.704, respectively. Moreover, the z-score in experiment [2] is 0.395; in experiment [3], -3.59 (inactive); in experiment [4], -0.21 (inactive); in experiment [5] it was -0.257 (inactive).

Turning to `CCCCN1CC=CC23O[C@@H]4C=CCCOC(=O)C4[C@H]2C(=O)N(CCCO)[C@@H]3C1=O` (stereo partly specified), the composite z-score was -0.687 (inactive) in experiment [1] and -0.624 in the experiment on XIP peptide (Xip251-270). Further, the z-score in experiment [2] is -1.74; in experiment [3] it was -3.72 (inactive); in experiment [4], -0.0781 (inactive); in experiment [5] it was -0.559 (inactive).

With `COCCOC(=O)N1C(=O)[C@@]2(c3cc(C#Cc4ccc(OC)cc4)ccc31)[C@H](c1ccc(OCCO)cc1)N1[C@H](c3ccccc3)[C@H](c3ccccc3)OC(=O)[C@H]1[C@@H]2C(=O)N1CCc2cc(OC)c(OC)cc2C1`, the composite z-score in experiment [1] is 0.179 (inactive); in the experiment on XIP peptide (Xip251-270) it was 0.592. The z-score in experiment [2] was -1.85; in experiment [3] it was 3.38 (inactive); in experiment [4], -0.329 (inactive); in experiment [5], -0.456 (inactive).

Consider `C=C(CCCC)/C(=C/C[C@H](OC(C)=O)c1ccc(CO)o1)c1cc(C(=O)OC)ccc1OC`, for which the composite z-score in experiment [1] is 0.485 (inactive); in the experiment on XIP peptide (Xip251-270) it was 0.73. In addition, the z-score was -1.52 in experiment [2], -4.44 (inactive) in experiment [3], -0.92 (inactive) in experiment [4] and -0.469 (inactive) in experiment [5].

As for `COc1ccc([Si](C)(C)[C@@H]2[C@@H](CCO)O[C@]3(C(=O)N(Cc4cccc(N5CCCCC5=O)c4)c4ccccc43)[C@H]2C)cc1`, the composite z-score was 0.278 (inactive) in experiment [1] and 0.648 in the experiment with XIP peptide (Xip251-270). Moreover, the z-score is -2.82 in experiment [2], -5.08 (inactive) in experiment [3], -0.405 (inactive) in experiment [4] and -0.474 (inactive) in experiment [5].

On to `CC(C)(C)OC(=O)CC[C@]1(C(=O)NCC(O)CO)N=C(c2ccc(OCCCO)cc2)O[C@H]1c1ccccc1CN=[N+]=[N-]` (stereo partly specified), for which the composite z-score in experiment [1] is 3.09 (inactive); in the experiment on XIP peptide (Xip251-270), 0.878. The z-score in experiment [2] is -0.121; in experiment [3], -5.33 (inactive); in experiment [4], -0.029 (inactive); in experiment [5], 0.402 (inactive).

For `O=C1C2C=CC(C(O)c3ccc(Br)cc3)N(n3cnnc3)C2C(=O)N1Cc1ccccc1` (stereo unspecified), the composite z-score in experiment [1] was 0.568 (inactive); in the experiment on XIP peptide (Xip251-270), 0.76. Further, the z-score in experiment [2] is -0.084; in experiment [3], 0.314 (inactive); in experiment [4] it was -0.47 (inactive); in experiment [5], -0.618 (inactive).

For `C=CCOC(=O)[C@H]1[C@@H]2C(=O)O[C@@H](c3ccccc3)[C@@H](c3ccccc3)N2[C@@H](c2ccc(OCCOC(=O)[C@@H]3C[C@@H]4C(=O)NCC(=O)N4[C@@H]3c3ccc(O)cc3)cc2)[C@]12C(=O)Nc1ccc(I)cc12`, the composite z-score in experiment [1] was 0.2 (inactive); in the experiment with XIP peptide (Xip251-270), 0.825. Besides, the z-score in experiment [2] was -1.11; in experiment [3], 0.274 (inactive); in experiment [4], 0.147 (inactive); in experiment [5], 0.192 (inactive).

With `CCOC(=O)C1=C[C@@H](C(C)(C)C)N(S(=O)(=O)c2ccc(C)cc2)[C@H]1c1ccc(Cl)c(Cl)c1`, the composite z-score in experiment [1] is -0.0073 (inactive); with XIP peptide (Xip251-270), 0.762. The z-score in experiment [2] is -1.96; in experiment [3], -0.524 (inactive); in experiment [4] it was -0.0683 (inactive); in experiment [5] it was -0.633 (inactive).

(Values after PubChem BioAssay.)
